Where “and” joins values, the source holds several entries; their conditions need not be identical. Equal values may be shown once. Inconclusive results are not listed. Where a structure was tested more than once in an assay, its records may differ in their call. Calls of active or inactive are those of the source. Rule for the calls, unless noted: active = hit-call score of the fitted dose curve at least 0.9, where 1 is the maximum; inconclusive = response in the unintended direction; inactive = score below 0.9.
Key:
[1] = read-out: Thyroid Hormone Responsive (THRSP), THRSP (gene 7069); experiment: LTEA_HepaRG_THRSP: Life Technologies and Expression Analysis (LTEA) Assay for Thyroid Hormone Responsive (THRSP) using HepaRG (AID 2283536; active = hit-call score of the fitted dose curve at least 0.9, where 1 is the maximum; inactive = score below 0.9); details: mRNA level, 48 h; actives raise or lower the signal
Outline: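 Cell model: human HepaRG, approx. 100,000 cells/well, 0.5% DMSO vehicle. Exposure lasts 48 h; phenobarbital 1 mM serves as induction positive control. Gene expression is measured by qRT-PCR against three endogenous control genes.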

[2] = read-out: Cellular tumor antigen p53 (Homo sapiens) (UniProt P04637); experiment: LTEA_HepaRG_TP53: Life Technologies and Expression Analysis (LTEA) Assay for Tumor Protein P53 (TP53) using HepaRG (AID 2283537; active = hit-call score of the fitted dose curve at least 0.9, where 1 is the maximum; inactive = score below 0.9); details: mRNA level, 48 h; actives raise or lower the signal
Outline: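 Read-out is TP53 transcript level by microfluidic qRT-PCR, normalised to three housekeeping genes and fitted bidirectionally against DMSO. Human HepaRG cells received compounds for 48 h, highest concentration 100 uM.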

[3] = read-out: UDP glucuronosyltransferase (UGT1A1), UGT1A1 (gene 54658); experiment: LTEA_HepaRG_UGT1A1: Life Technologies and Expression Analysis (LTEA) Assay for UDP glucuronosyltransferase (UGT1A1) using HepaRG (AID 2283538; active = hit-call score of the fitted dose curve at least 0.9, where 1 is the maximum; inactive = score below 0.9); details: mRNA level, 48 h; actives raise or lower the signal
Outline: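 HepaRG, 48 h chemical exposure (top 100 uM, half-log 8-pt, 0.5% DMSO vehicle), duplicate wells; qRT-PCR (TaqMan, Fluidigm array) for UGT1A1 mRNA, housekeeping-normalized; bidirectional curve fit vs DMSO baseline.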

[4] = read-out: UDP glucuronosyltransferase (UGT1A6), UGT1A6 (gene 54578); experiment: LTEA_HepaRG_UGT1A6: Life Technologies and Expression Analysis (LTEA) Assay for UDP glucuronosyltransferase (UGT1A6) using HepaRG (AID 2283539; active = hit-call score of the fitted dose curve at least 0.9, where 1 is the maximum; inactive = score below 0.9); details: mRNA level, 48 h; actives raise or lower the signal
Outline: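 Expression was quantified by TaqMan qRT-PCR on Fluidigm arrays with ACTB/GAPDH/POLR2A normalization and bidirectional fitting against 0.5% DMSO. HepaRG cells (~100,000/well) were treated in duplicate for 48 h at eight half-log concentrations up to 100 uM in serum-free induction medium.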

[5] = read-out: X-box binding protein 1 (XBP1), XBP1 (gene 7494); experiment: LTEA_HepaRG_XBP1: Life Technologies and Expression Analysis (LTEA) Assay for X-box binding protein 1 (XBP1) using HepaRG (AID 2283540; active = hit-call score of the fitted dose curve at least 0.9, where 1 is the maximum; inactive = score below 0.9); details: mRNA level, 48 h; actives raise or lower the signal
Outline: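 XBP1 transcript by qRT-PCR (housekeeping-normalized: ACTB, GAPDH, POLR2A) after 48 h chemical treatment of HepaRG cells, 8-point half-log series topping at 100 uM, vehicle 0.5% DMSO. Gain and loss of signal fitted relative to DMSO.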

[6] = LTEA_HepaRG_LDH_cytotoxicity: Cytotoxicity Assessment in the Life Technologies and Expression Analysis (LTEA) Assay (AID 2283563);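 for AC50: LDH activity released into spent culture medium as a marker of cell death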
Outline: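 LDH release into culture medium read after 48 h chemical treatment of HepaRG cells. Duplicate wells, eight-point half-log series topping at 100 uM, 0.5% DMSO vehicle and baseline.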

[7] = ATG_XTT_Cytotoxicity: Cytotoxicity Assessment in the Attagene TRANS-FACTORIAL HepG2 Assay (AID 2283584);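 for AC50: cells exposed to compound for 24 h before reading; active means loss of viability signal versus DMSO baseline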
Outline: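 Viability endpoint from XTT after 24 h chemical exposure of reporter-transfected human HepG2 liver cells; signal loss fitted relative to DMSO negative control.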

[8] = TOX21_p53_BLA_p2_viability: Viability Assessment in the Tox21 HCT-116 p53 Agonism Beta-lactamase Assay, Phase 2 (AID 2283591);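 note: compound exposure lasted 16 h at 37 °C; actives lower the ATP signal meaning cytotoxicity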
Outline: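 HCT-116 p53-bla cells (4000/well) rested 5 h at 37C, then received compounds in DMSO (217-fold dilution) for 16 h at 37C, 5% CO2. After the CCF4 read, CellTiter-Glo was added; ATP luminescence was read after 30 min at room temperature.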

[9] = target: Cellular tumor antigen p53 (Homo sapiens) (UniProt P04637); experiment: TOX21_p53_BLA_p2_ratio: Tox21 HCT-116 p53 Agonism Beta-lactamase Assay, Ratio, Phase 2 (AID 2283592)
Outline: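 Read-out is the blue/green (460/530 nm, 405 nm excitation) ratio after 2 h CCF4-AM loading, fitted as gain versus DMSO. Compounds, pinned at 217-fold dilution from DMSO stocks, stayed 16 h on HCT-116 beta-lactamase reporter cells seeded 5 h earlier.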

[10] = TOX21_p53_BLA_p3_viability: Viability Assessment in the Tox21 HCT-116 p53 Agonism Beta-lactamase Assay, Phase 3 (AID 2283593);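 note: cells exposed to compound for 16 h before reading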
Outline: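 HCT-116 cells (4000/well) rested 5 h at 37C, then got DMSO compounds by pin tool (217-fold dilution) for 16 h at 37C, 5% CO2. After the bla read, CellTiter-Glo was added and luminescence read at 30 min, room temperature.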

[11] = target: Cellular tumor antigen p53 (Homo sapiens) (UniProt P04637); experiment: TOX21_p53_BLA_p3_ratio: Tox21 HCT-116 p53 Agonism Beta-lactamase Assay, Ratio, Phase 3 (AID 2283596)
Outline: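 Cells were seeded at 4000/well, rested 5 h at 37C, then dosed with DMSO compound solutions (217-fold dilution) for 16 h. CCF4-AM substrate was loaded for 2 h at room temperature, and the 460/530 nm emission ratio was fitted for gain of signal versus DMSO.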

[12] = target: Cellular tumor antigen p53 (Homo sapiens) (UniProt P04637); experiment: TOX21_p53_BLA_p4_ratio: Tox21 HCT-116 p53 Agonism Beta-lactamase Assay, Ratio, Phase 4 (AID 2283601)
Outline: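 HCT116 cells carrying an inducible beta-lactamase reporter were plated at 4000 cells/well, rested 5 h, then exposed to compounds in DMSO (217-fold dilution) for 16 h at 37C. CCF4-AM substrate was loaded 2 h at room temperature; 460/530 nm emission ratio scored gain-of-signal versus DMSO.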

[13] = Tanguay_ZF_120hpf_MORT_legacy: (Legacy) Oregon State University Tanguay Lab 120 Hour Post-fertilization zebrafish Assay for Mortality (AID 2283633);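 for AC50: fitted as increase in binary mortality versus DMSO negative control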
Outline: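 Static waterborne exposure from 6 to 120 hpf at 28C of single dechorionated wild-type (5D) embryos per well, 0.64% DMSO final. Death recorded present/absent by brightfield at 24 and 120 hpf.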

[14] = Tanguay_ZF_120hpf_YSE_legacy: (Legacy) Oregon State University Tanguay Lab 120 Hour Post-fertilization zebrafish Assay for Yolk Sac Edema (AID 2283634)
Outline: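 Presence or absence of yolk sac edema was recorded at 120 hpf in surviving larvae. These were wild-type Tropical 5D embryos, chorion removed at 4 hpf, held in static exposure at 28C from 6 hpf with 0.64% DMSO vehicle.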

[15] = Tanguay_ZF_120hpf_AXIS_legacy: (Legacy) Oregon State University Tanguay Lab 120 Hour Post-fertilization zebrafish Assay for Body Axis Malformation (AID 2283635)
Outline: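 Binary scoring of axis defects at 120 hpf under brightfield, fitted positive versus DMSO. Tropical 5D embryos, chorion removed by pronase at 4 hpf, were singly exposed in sealed, dark plates at 28C from 6 hpf; DMSO 0.64% final.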

[16] = Tanguay_ZF_120hpf_EYE_legacy: (Legacy) Oregon State University Tanguay Lab 120 Hour Post-fertilization zebrafish Assay for Eye Malformation (AID 2283636);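 note: binary presence or absence of eye malformation scored by brightfield in 120 hpf larvae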
Outline: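 Static waterborne exposure of dechorionated zebrafish embryos (strain Tropical 5D), 6 to 120 hpf, sealed plates at 28C, 0.64% DMSO vehicle. Eye malformation is scored as a binary endpoint, with gain of signal analysed relative to DMSO.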

[17] = Tanguay_ZF_120hpf_SNOU_legacy: (Legacy) Oregon State University Tanguay Lab 120 Hour Post-fertilization zebrafish Assay for Snout Malformation (AID 2283637)
Outline: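 Dechorionated zebrafish, individually housed from 6 hpf in covered, sealed wells at 28C with 0.64% DMSO vehicle, were examined at 120 hpf for snout malformation. Responses were binary and analysed positive-direction relative to DMSO.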

[18] = TOX21_p53_BLA_p4_viability: Viability Assessment in the Tox21 HCT-116 p53 Agonism Beta-lactamase Assay, Phase 4 (AID 2283597);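 note: hits lower the luminescence signal meaning cytotoxicity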
Outline: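 Cytotoxicity as reduced cellular ATP (CellTiter-Glo luminescence, 30 min room temperature), measured in the same wells following the CCF4 FRET p53 reading. Human HCT-116 cells received compounds in DMSO (217-fold dilution) for 16 h.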

[19] = target: Cellular tumor antigen p53 (Homo sapiens) (UniProt P04637); experiment: TOX21_p53_BLA_p5_ratio: Tox21 HCT-116 p53 Agonism Beta-lactamase Assay, Ratio, Phase 5 (AID 2283599)
Outline: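 HCT-116 cells carrying a p53-inducible beta-lactamase reporter were seeded at 4000 cells/well and dosed after 5 h with compound in DMSO (217-fold dilution). After 16 h at 37C, CCF4-AM substrate was added for 2 h, and the 460/530 nm emission ratio was scored as gain-of-signal versus DMSO.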

[20] = TOX21_p53_BLA_p5_viability: Viability Assessment in the Tox21 HCT-116 p53 Agonism Beta-lactamase Assay, Phase 5 (AID 2283600)
Outline: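 Viability came from CellTiter-Glo ATP luminescence, read after 30 min at room temperature. Before this, HCT-116 p53-bla cells (4000/well) had 16 hours of compound exposure at 37C, with DMSO stocks diluted 217-fold on transfer.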

Measured: AC50

Cellular tumor antigen p53 (Homo sapiens), sequence (P04637 whole entry, looked up): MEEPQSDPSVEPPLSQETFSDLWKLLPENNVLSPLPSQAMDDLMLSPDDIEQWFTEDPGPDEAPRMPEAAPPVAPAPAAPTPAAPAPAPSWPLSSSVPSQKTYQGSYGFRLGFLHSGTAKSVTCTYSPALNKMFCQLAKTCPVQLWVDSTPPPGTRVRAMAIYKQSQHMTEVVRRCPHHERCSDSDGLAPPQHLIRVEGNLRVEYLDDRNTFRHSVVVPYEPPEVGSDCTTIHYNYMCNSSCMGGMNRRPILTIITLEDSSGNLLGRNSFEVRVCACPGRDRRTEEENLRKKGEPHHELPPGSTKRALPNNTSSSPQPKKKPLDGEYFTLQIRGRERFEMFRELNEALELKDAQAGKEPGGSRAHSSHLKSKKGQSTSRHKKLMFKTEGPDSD

CCOCCOCCO
inactive: [1] | [2] | [3] | [4] | [5] | [6] | [7] | [8] | [9] | [10] | [11] | [12] | [13] | [14] | [15] | [16] | [17]

C=CCCCCCCCCCCCC
inactive: [1] | [2] | [3] | [4] | [5] | [6] | [7] | [9] | [11] | [12] | [13] | [14] | [15] | [16]

CCCCC(CC)COC(=O)CCCCCCCC(=O)OCC(CC)CCCC (configuration not stated)
inactive: [1] | [2] | [3] | [4] | [5] | [6] | [7] | [8] | [9] | [10] | [11] | [18] | [19] | [20] | [12] | [13] | [14] | [15] | [16] | [17]

NCCOCCOCCN
inactive: [1] | [2] | [3] | [4] | [5] | [7] | [8] | [9] | [10] | [11] | [18] | [20] | [12] | [13] | [14] | [15] | [17]

CN(C)CCCN1c2ccccc2Sc2ccc(Cl)cc21
active: [1] 15.8 µM | [6] 38.4 µM | [7] 43.2 µM | [8] 73.4 µM | [9] 6.66 µM | [18] 36.8 µM and 73.4 µM | [20] 77.8 µM | [12] 20.6 µM | [13] 16.3 µM
inactive: [2] | [3] | [4] | [5] | [9] | [10] | [11] | [12] | [14] | [15] | [16] | [17]

NC(=Nc1ccccc1)Nc1ccccc1
active: [1] 12.8 µM
inactive: [2] | [3] | [4] | [5] | [8] | [9] | [10] | [18] | [20] | [12] | [13] | [14] | [15] | [16] | [17]

Cc1cc(Cc2ccc(N)c(C)c2)ccc1N
inactive: [1] | [2] | [4] | [5] | [6] | [7] | [8] | [9] | [10] | [11] | [18] | [20] | [13] | [14] | [15] | [16] | [17]
active: [3] 28.1 µM

COc1ccc(OC(F)(F)F)cc1CN[C@H]1CCCN[C@H]1c1ccccc1
inactive: [1] | [5] | [9] | [10] | [20] | [14] | [15] | [16] | [17]
active: [2] 77.7 µM | [3] 83.8 µM | [4] 89.9 µM | [6] 73.6 µM | [8] 69.3 µM | [18] 62.1 µM | [12] 82.3 µM | [13] 25 µM

O=C(O)c1[nH]n(-c2ccc(S(=O)(=O)O)cc2)c(=O)c1N=Nc1ccc(S(=O)(=O)O)cc1
active: [9] 0.000189 µM | [11] 0.0528 nM | [12] 6.18e-05 µM
inactive: [1] | [2] | [3] | [4] | [5] | [9] | [10] | [11] | [18] | [20] | [13] | [14] | [15] | [16] | [17]

OCC(CO)n1cnc(-c2ccc(F)cc2)c1-c1ccnc(Oc2ccccc2)n1
inactive: [1] | [2] | [4] | [5] | [8] | [9] | [10] | [18] | [20] | [13] | [14] | [15] | [17]
active: [3] 24.9 µM

CS(=O)(=O)c1ccc([C@@H](C[C@H]2CCC(=O)C2)C(=O)Nc2cnccn2)cc1Cl
inactive: [3] | [4] | [7] | [8] | [10] | [11] | [20] | [12] | [13] | [14] | [15] | [16] | [17]
active: [1] 27.2 µM | [2] 1.09 µM | [5] 1.33 µM

CCCCCCC(CCCCCCCCCCC(=O)OCC(COC(C)=O)OC(C)=O)OC(C)=O (configuration not stated)
inactive: [1] | [2] | [3] | [4] | [5] | [7] | [9] | [20] | [12] | [13] | [14] | [15] | [16] | [17]

From PubChem BioAssay (EPA / NIEHS)
